This is a sample that favours compounds with a hit; in the whole collection about 6.8% have one here.
Cy5 interf NS3h = counter-screen for HCV NS3 helicase inhibitors: fluorescence interference. Cy5-dT15 DNA with NS3h; actives lie on both sides; signal over control mean, under 1 quenches. fluorescence interference ratio at 100 µM. 16,000 tested, 6% active. AID 720488;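 active = compound fluorescence over control fluorescence at most 0.8, a quencher, or at least a set upper limit, an enhancer; inactive = ratio between 0.8 and the set upper limit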
HCV NS3h FP = hepatitis C NS3 helicase inhibition, primary screen; NS3h Cy5-dT15 DNA binding, fluorescence polarization; inhibition, % at 100 µM; 16,000 tested, 1.6% active;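 active = inhibition above the average over every tested compound plus 3 SD, cut at about 40% in these data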
NS3h confirm = confirmation of hepatitis C virus NS3 helicase inhibitors. AID 720485. NS3h binding to Cy5-dT15 DNA, fluorescence polarization. inhibition, % at 100 µM. 240 tested, 20% active. shares compounds with HCV NS3h FP;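 active = percent inhibition of 50% or more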
SSB-DNA FP CB = counter-screen for HCV NS3 helicase inhibitors: E. coli SSB binding | shares compounds with HCV NS3h FP | E. coli SSB binding Cy5-dT15, fluorescence polarization | inhibition, % at 100 µM | 240 tested, 40% active | AID 720486;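 active = inhibition of at least 50%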;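 also: displacers lower Cy5 polarization so higher inhibition means more SSB displaced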
Target sequence (P0AGE0 whole entry, looked up): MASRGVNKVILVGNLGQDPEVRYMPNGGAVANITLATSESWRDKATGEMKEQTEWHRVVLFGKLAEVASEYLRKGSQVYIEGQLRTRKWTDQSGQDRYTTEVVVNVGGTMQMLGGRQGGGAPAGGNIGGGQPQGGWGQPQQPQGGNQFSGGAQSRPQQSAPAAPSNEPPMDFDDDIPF
Cy5 SSB fluor CB = counter-screen for HCV NS3 helicase inhibitors: fluorescence interference; 240 tested, 8% active; shares compounds with HCV NS3h FP; fluorescence interference ratio at 100 µM; Cy5-dT15/E. coli SSB fluorescence interference; actives lie on both sides;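 active = fluorescence interference ratio at or above 1.2, signal boosting, or at or below 0.8, signal quenching; inactive = ratio between 0.8 and 1.2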;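 also: ratio of compound well signal to mean negative control signal so 1 means no effect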
Cy5 fluor confirm = Cy5 fluorescence interference, confirmation counter-screen | shares compounds with HCV NS3h FP | Cy5-dT15 DNA/NS3h fluorescence interference counterscreen | fluorescence interference ratio at 100 µM, hits read low | 240 tested, 44% active;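 active = fluorescence interference ratio at or below 0.8 quencher or at or above a set limitenhancer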;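 also: ratio of compound fluorescence to mean of negative controls so 1 means no interference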
Active calls of the source: *; nt = not tested or not shown.

SMILES	Cy5 interf NS3h	HCV NS3h FP	NS3h confirm	SSB-DNA FP CB	Cy5 SSB fluor CB	Cy5 fluor confirm
CC(C(=O)NCc1ccco1)N1C(=O)c2ccccc2C1=O (stereo unspecified)	1.1	4	nt	nt	nt	nt
COC(=O)C1=C(C)NC2=C(C(=O)c3ccccc32)C1c1cc(OC)c(OC)c(OC)c1 (stereo unspecified)	1	-12	nt	nt	nt	nt
COC(=O)CN(c1cccc(C)c1)S(C)(=O)=O	1.1	6	nt	nt	nt	nt
O=C(NCCNc1ccc([N+](=O)[O-])cc1)c1cccc(Br)c1	1	20	nt	nt	nt	nt
O=C(c1ccccc1F)N1CCN(c2ccc(C(F)(F)F)cc2[N+](=O)[O-])CC1	0.86	6	nt	nt	nt	nt
O=C(Nc1ccc(S(=O)(=O)N2CCCCCC2)cc1)c1ccc(F)cc1	0.86	2	nt	nt	nt	nt
COc1ccccc1NC(=O)CN(c1ccc(C)cc1)S(=O)(=O)c1ccc(SC)cc1	0.69*	20	nt	nt	nt	nt
O=C1NC(=S)NC(=O)C1=Cc1ccc(OCc2ccccc2Cl)cc1	0.89	48*	1	61*	0.92	0.75*
O=C(O)CN1C(=O)/C(=C\c2cccc([N+](=O)[O-])c2O)SC1=S	1.1	44*	11	30	0.89	0.73*
CCOc1ccc(/C=N\N2CCN(Cc3ccc(Cl)cc3)CC2)cc1OC	1	9	nt	nt	nt	nt
O=C(Oc1ccccc1C(=S)N1CCOCC1)c1ccc([N+](=O)[O-])cc1	0.89	2	nt	nt	nt	nt
O=C1NC(=O)N(c2ccc(Cl)cc2)C(=O)/C1=C/c1ccc(I)o1	1.3*	56*	26	78*	1.1	0.82
CCCCNC(=O)/C(=C/c1ccc(-c2cccc([N+](=O)[O-])c2)o1)NC(=O)c1ccc(OC)cc1	0.99	12	nt	nt	nt	nt
Cc1ccoc1C(=O)Nc1ccccc1C(=O)O	1	-2	nt	nt	nt	nt
Cc1cc(C)cc(N2C(=O)NC(=O)/C(=C\c3cccc(F)c3)C2=O)c1	1	-2	nt	nt	nt	nt
O=C(c1ccc(Cl)cc1)N1CCN=C1c1ccccc1	0.64*	2	nt	nt	nt	nt
O=C(O)CN1C(=O)/C(=C/c2ccc(OC(=O)c3ccccc3I)cc2)SC1=S	1	62*	31	26	0.93	0.76*
CCN(C)c1ccc(C=C2C(=O)NC(=O)NC2=O)cc1	1.9*	92*	111*	95*	1.5*	2.2*
COc1cccc(/C=C2/SC(=S)N(CC(=O)O)C2=O)c1O	0.98	6	nt	nt	nt	nt
Cc1ccc2ccc(S(=O)(=O)n3nc(C)cc3C)cc2c1	1	7	nt	nt	nt	nt
CCOC(=O)C1=C(c2ccccc2)NC(=S)NC1c1ccc(OC)cc1 (stereo unspecified)	1	18	nt	nt	nt	nt
CC(=O)Nc1cccc(-c2nc3ccccc3s2)c1	1.1	4	nt	nt	nt	nt
Cc1ccc(N2NC(=O)/C(=C/c3cc([N+](=O)[O-])ccc3Cl)C2=O)cc1C	0.87	25	nt	nt	nt	nt
O=C(CSCC(=O)Nc1ccccc1)NCc1ccccc1	1.1	7	nt	nt	nt	nt
CCOC(=O)c1cccc(N2C(=O)C=CC2=O)c1	0.94	55*	34	10	0.96	0.86
SMILES	Cy5 interf NS3h	HCV NS3h FP	NS3h confirm	SSB-DNA FP CB	Cy5 SSB fluor CB	Cy5 fluor confirm
O=C(NCCN1CCN(Cc2ccccc2)CC1)C(=O)Nc1ccc(Cl)cc1	1	1	nt	nt	nt	nt
CCCC(O)=C1C(=O)CC(C)(C)CC1=NCCCCCCN=C1CC(C)(C)CC(=O)C1=C(O)CCC	0.9	12	nt	nt	nt	nt
O=C1NN(c2ccc(Cl)cc2)C(=O)/C1=C\c1ccc(O)c(O)c1	0.85	5	nt	nt	nt	nt
CC(C)NCCN1CCn2c1nc1ccccc12	1.1	-2	nt	nt	nt	nt
O=C1/C(=C/c2cccc(O)c2)SC(=S)N1c1cccc(Cl)c1	0.94	6	nt	nt	nt	nt
Cc1ccc(N2C(=O)NC(=O)/C(=C\c3ccc(N(C)C)c(Br)c3)C2=O)cc1	1	19	nt	nt	nt	nt
O=C(NC(=S)Nc1ccc2oc(-c3ccc(Cl)c(Cl)c3)nc2c1)c1ccccc1	1.2*	102*	17	38	0.97	0.8*
Cc1ccc(/C=C/C(=O)Nc2cccc(C(F)(F)F)c2)o1	0.89	7	nt	nt	nt	nt
COc1ccc(NC(=O)c2cc3n(n2)C(C(F)(F)F)CC(c2ccc(Cl)c(Cl)c2)N3)c(OC)c1 (stereo unspecified)	1	9	nt	nt	nt	nt
CCOC(=O)c1ccc(N2NC(=O)/C(=C/c3cc(OC)c(O)c(OC)c3)C2=O)cc1	0.96	14	nt	nt	nt	nt
O=C1/C(=C/c2cc([N+](=O)[O-])ccc2O)SC(=S)N1Cc1ccco1	0.98	8	nt	nt	nt	nt
O=C(c1nn2c(c1Br)NC(c1cccs1)CC2C(F)(F)F)N1CCOCC1 (stereo unspecified)	1.1	5	nt	nt	nt	nt
COC(=O)c1ccccc1NC(=O)c1ccccc1NC(=O)c1ccc(OC)cc1	1	9	nt	nt	nt	nt
O=C(O)C(C(=O)O)C1c2ccccc2Oc2ccccc21	1	12	nt	nt	nt	nt
CCOc1ccc(NC(NC(=O)CN2C(=O)c3ccccc3S2(=O)=O)C(Cl)(Cl)Cl)cc1 (stereo unspecified)	0.89	2	nt	nt	nt	nt
COc1cc(/C=C2/SC(=S)NC2=O)ccc1OC(=O)c1ccccc1Br	1.1	42*	8	2	1	0.78*
CCOC(=O)c1c(-c2ccc(Cl)cc2)csc1NC(=O)COc1ccc(OC)cc1	0.97	10	nt	nt	nt	nt
CN1C(=O)NC(=O)/C(=C\c2ccc(Cl)cc2Cl)C1=O	0.94	74*	12	9	1	1
CN1C(=O)C(=O)N(CC(=O)NCc2ccco2)C1=O	0.75*	74*	28	14	0.77*	0.84
COC(=O)C(CC(C(=O)OC)C(=O)OC)C(=O)OC	1	-2	nt	nt	nt	nt
COc1cccc(/C=C2/SC(N)=NC2=O)c1	1.3*	53*	-8	3	0.97	1
COC(=O)c1cc(-c2ccc(/C=C(\C#N)c3nc4ccccc4[nH]3)o2)ccc1Cl	1	4	nt	nt	nt	nt
COc1cc(C(=O)N2CCN(Cc3ccccc3)CC2)c([N+](=O)[O-])cc1OC	0.96	4	nt	nt	nt	nt
C/C(=N/N=C1\NC(=O)C(CC(=O)Nc2ccc(C)c(Cl)c2)S1)c1ccc(F)cc1 (stereo unspecified)	1	0	nt	nt	nt	nt
CC(=O)c1ccc(N2C(=O)c3ccccc3C2=O)cc1	1	8	nt	nt	nt	nt
O=C1NC(=S)S/C1=C/c1ccc(-c2cccc(C(=O)O)c2)o1	0.98	67*	62*	99*	0.81	0.79*
COCCN1C(=O)/C(=C/c2ccc3c(c2)OCO3)SC1=S	1	20	nt	nt	nt	nt
CCc1c(C#N)c(N)nc(SCC(=O)c2cc3ccccc3oc2=O)c1C#N	1.1	30	-4	3	1	0.76*
Cn1c(/C=C/c2ccc(C(=O)c3ccccc3)o2)nc2ccccc21	1.1	51*	20	25	0.92	0.92
Cc1cc(C)c(N2C(=O)NC(=O)/C(=C/c3ccc([N+](=O)[O-])o3)C2=O)c(C)c1	0.92	52*	20	94*	0.94	0.75*
